Assay results taken from ChEMBL document CHEMBL4513216, “Probing the Open Global Health Chemical Diversity Library for Multistage-Active Starting Points for Next-Generation Antimalarials” (ACS Infect Dis, 2020).
Screen size: about 69,000 compounds; about 8,600 (12%) showed an effect of 50% or more. The sample holds strong results, similar compounds and a random draw of the others, so the mix is not that of the screen.

Tested on: Plasmodium berghei
Test: Screen against P. berghei liver stage (PbLuc), transformed with Luciferase, at 10uM
Type: functional, HepG2
Conditions: tested at 10 uM

Row | SMILES | INHIBITION [%]
1 | COCCN1C[C@@H]2CC[C@H]1CN(Cc1cc(=O)c3cc(C)ccc3[nH]1)C2 | -23.5
2 | COc1cc(CNCc2ccnc(N3CCOCC3)c2)cc(OC)c1 | 19.2
3 | CCc1nc(CN2CCCN(Cc3nnc(C4CC4)o3)CC2)no1 | 37.9
4 | CC(C)NC(=O)N1CCc2ncc(CN3CCOCC3)n2CC1 | 21.6
5 | CC(=O)NCCNC(=O)c1sccc1Br | 28.5
6 | O=C(c1cncc(Br)c1)N1CCCc2ccc(F)cc21 | 67.4
7 | CCc1nc(C)cn1C(=O)Nc1ccc(C)cc1 | -4.82
8 | Cc1nc(N2CCCC(N3CCCC3)C2)c2cnn(C)c2n1 (stereo not given) | 55.1
9 | Cc1ccc(SC2CCCC2)c(C(=O)NCCO)c1 | 90.7
10 | O=C1C(NS(=O)(=O)c2ccc(F)cc2F)CCN1Cc1ccccc1 (stereo not given) | 2.97
11 | NC(=O)CN(Cc1ncc(-c2ccc(Cl)cc2)o1)C1CCCC1 | -46.6
12 | Cc1ncsc1CN(C)Cc1cc2c(cc1OC(F)F)OCO2 | 34.9
13 | O=C(c1ccc(F)cc1)N1CCN2C[C@H](OCc3cccnc3)C[C@H]2C1 | 82.3
14 | CC(C)c1nc(C2CCCN(C(=O)CN(C)S(C)(=O)=O)C2)no1 (stereo not given) | -1.35
15 | Cc1ccccc1N1CCCN(C(=O)CCc2ccncc2)CC1 | 26.9
16 | CC(O)CN1CCN(Cc2coc(-c3ccccc3Cl)n2)CC1 (stereo not given) | -66.7
17 | CS(=O)(=O)NC1CCCN(C(=O)Nc2ccccc2Cn2cccn2)C1 (stereo not given) | 20.9
18 | CSc1ccc(CN(CCO)C(=O)CCNC(C)=O)cc1 | 18.4
19 | COCCN1C(=O)CC(c2cccnc2)C12CCN(C)CC2 (stereo not given) | 27.6
20 | CCn1cc(NC(=O)c2cccc(CN3C[C@@H](C)O[C@@H](C)C3)c2)nn1 | 81.3
21 | CCc1ccc(CCC(=O)N2CCC(=O)Nc3cccnc32)cc1 | 70.3
22 | CCc1c(C)nc(-n2nc(-c3cccs3)cc2N)[nH]c1=O | -90.8
23 | CC1CCc2n[nH]c(C(=O)N3CCc4c(nc(N(C)C)[nH]c4=O)C3)c2C1 (stereo not given) | 16.3
24 | Cc1cc(O)n(-c2ccc3nnc(C)n3n2)n1 | 6.83
25 | O=C(c1cnccn1)N1C[C@@H]2OCC(=O)N(CC3CCCCC3)[C@@H]2C1 | 26.4
26 | Cc1nc(CNCc2cccc(OC34CCCN(CC3)C4)c2)n[nH]1 (stereo not given) | 31.15
27 | O=C(CCC1CCN(Cc2ncc[nH]2)CC1)Nc1ccccc1Cl | 38.5
28 | COc1cccc(CNC(C)C)c1OCc1ccc(C)cc1 | 5.46
29 | Cc1nc(CN(Cc2ccncc2)C2CCN(C)CC2)cs1 | 8.46
30 | N#Cc1ccc(N2CCC3(CC2)COCCN3Cc2cccnc2)cc1 | -6.46
